Out of some 5,500 compounds screened, about 2,000 (36%) were called active. Roughly 18% stayed inconclusive and do not appear here. The list shows a part of the results. Unmarked numbers belong to inactive results. Cut-off read from the data, not from the text of the source: active = normalized growth mostly below about 0.91 (no sharp cut-off); inconclusive = no clear call, values can overlap the other calls; inactive = mostly above about 0.92.
Experiment: chemical genetic growth profiling, strain panel (AID 1159580);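 note: tested at 20 µM; growth read once vehicle control cultures reached saturation at 30 °C; 1 = growth at the plate median or of vehicle wells; lower values mean less growth of the strain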
Conditions: growth OD

## O=S1OCC2C(CO1)C1(Cl)C(Cl)=C(Cl)C2(Cl)C1(Cl)Cl (centres undefined)
S. cerevisiae deletion strains, locus YJR043C, strain POL32, hits give low values
  normalized growth: 0.96
S. cerevisiae deletion strains, locus YJR075W, strain HOC1, hits give low values
  normalized growth: 0.986
S. cerevisiae deletion strains, locus YKL009W, strain mrt4, hits give low values
  normalized growth: 0.947
S. cerevisiae deletion strains, locus YKL068W, hits give low values
  normalized growth: 0.964
S. cerevisiae deletion strains, locus YKL085W, strain MDH1 (second series), hits give low values
  normalized growth: 0.982
S. cerevisiae deletion strains, locus YKL085W, strain MDH1, hits give low values
  normalized growth: 0.982
S. cerevisiae deletion strains, locus YKL160W, strain elf1, hits give low values
  normalized growth: 0.953
S. cerevisiae deletion strains, locus YKL190W, strain CNB1, hits give low values
  normalized growth: 1
S. cerevisiae deletion strains, locus YKR001C, strain vps1, hits give low values
  normalized growth: 0.975
S. cerevisiae deletion strains, locus YKR026C, strain gcn3, hits give low values
  normalized growth: 0.987
S. cerevisiae deletion strains, locus YKR091W, strain srl3, hits give low values
  normalized growth: 0.991
S. cerevisiae deletion strains, locus YLL001W, strain dnm1, hits give low values
  normalized growth: 0.99
S. cerevisiae deletion strains, locus YLL026W, hits give low values
  normalized growth: 1
S. cerevisiae deletion strains, locus YLL041C, strain sdh2, hits give low values
  normalized growth: 0.992
S. cerevisiae deletion strains, locus YLR027C, strain aat2, hits give low values
  normalized growth: 0.961
S. cerevisiae deletion strains, locus YLR039C, strain RIC1, hits give low values
  normalized growth: 1.06
S. cerevisiae deletion strains, locus YLR058C, strain SHM2, hits give low values
  normalized growth: 0.979
S. cerevisiae deletion strains, locus YLR102C, strain apc9, hits give low values
  normalized growth: 0.973
S. cerevisiae deletion strains, locus YLR221C, strain rsa3, hits give low values
  normalized growth: 0.931
S. cerevisiae deletion strains, locus YLR258W, strain gsy2, hits give low values
  normalized growth: 0.973
S. cerevisiae deletion strains, locus YLR262C, strain YPT6 (second series), hits give low values
  normalized growth: 1.06
S. cerevisiae deletion strains, locus YLR262C, strain YPT6, hits give low values
  normalized growth: 1.05
S. cerevisiae deletion strains, locus YLR268W, strain sec22, hits give low values
  normalized growth: 0.97
S. cerevisiae deletion strains, locus YLR320W, strain mms22, hits give low values
  normalized growth: 0.961
S. cerevisiae deletion strains, locus YLR330W, strain CHS5, hits give low values
  normalized growth: 0.984
S. cerevisiae deletion strains, locus YLR342W, strain FKS1 (second series), hits give low values
  normalized growth: 0.872
S. cerevisiae deletion strains, locus YLR342W, strain FKS1, hits give low values
  normalized growth: 0.991
S. cerevisiae deletion strains, locus YLR357W, strain rsc2, hits give low values
  normalized growth: 0.996
S. cerevisiae deletion strains, locus YLR370C, strain arc18, hits give low values
  normalized growth: 0.997
S. cerevisiae deletion strains, locus YLR371W, strain rom2, hits give low values
  normalized growth: 0.949
S. cerevisiae deletion strains, locus YLR384C, strain iki3, hits give low values
  normalized growth: 1
S. cerevisiae deletion strains, locus YLR418C, strain cdc73, hits give low values
  normalized growth: 0.946
S. cerevisiae deletion strains, locus YML016C, strain PPZ1, hits give low values
  normalized growth: 0.991
S. cerevisiae deletion strains, locus YML032C, strain rad52, hits give low values
  normalized growth: 0.974
S. cerevisiae deletion strains, locus YML120C, strain ndi1, hits give low values
  normalized growth: 0.983
S. cerevisiae deletion strains, locus YML124C, strain tub3, hits give low values
  normalized growth: 0.976
S. cerevisiae deletion strains, locus YMR058W, strain fet3, hits give low values
  normalized growth: 0.976
S. cerevisiae deletion strains, locus YMR078C, strain ctf18, hits give low values
  normalized growth: 0.977
S. cerevisiae deletion strains, locus YMR125W, strain sto1, hits give low values
  normalized growth: 0.998
S. cerevisiae deletion strains, locus YMR129W, hits give low values
  normalized growth: 0.992
S. cerevisiae deletion strains, locus YMR205C, strain PFK2, hits give low values
  normalized growth: 0.91
S. cerevisiae deletion strains, locus YMR223W, strain ubp8, hits give low values
  normalized growth: 0.955
S. cerevisiae deletion strains, locus YMR231W, strain pep5, hits give low values
  normalized growth: 0.97
S. cerevisiae deletion strains, locus YMR263W, strain SAP30, hits give low values
  normalized growth: 0.946
S. cerevisiae deletion strains, locus YMR307W, strain GAS1, hits give low values
  normalized growth: 0.978
S. cerevisiae deletion strains, locus YNL067W, strain RPL9B, hits give low values
  normalized growth: 0.981
S. cerevisiae deletion strains, locus YNL071W, strain lat1, hits give low values
  normalized growth: 0.966
S. cerevisiae deletion strains, locus YNL128W, strain TEP1, hits give low values
  normalized growth: 0.975
S. cerevisiae deletion strains, locus YNL153C, strain GIM3, hits give low values
  normalized growth: 0.987
S. cerevisiae deletion strains, locus YNL209W, strain ssb2, hits give low values
  normalized growth: 0.991
S. cerevisiae deletion strains, locus YNL233W, strain BNI4, hits give low values
  normalized growth: 1
S. cerevisiae deletion strains, locus YNL248C, strain rpa49, hits give low values
  normalized growth: 0.992
S. cerevisiae deletion strains, locus YNL250W, strain rad50, hits give low values
  normalized growth: 0.957
S. cerevisiae deletion strains, locus YNL271C, strain bni1, hits give low values
  normalized growth: 0.971
S. cerevisiae deletion strains, locus YNL298W, strain CLA4, hits give low values
  normalized growth: 0.946
S. cerevisiae deletion strains, locus YNL307C, strain MCK1, hits give low values
  normalized growth: 0.885 (active)
S. cerevisiae deletion strains, locus YNL322C, strain KRE1 (second series), hits give low values
  normalized growth: 0.986
S. cerevisiae deletion strains, locus YNL322C, strain KRE1, hits give low values
  normalized growth: 0.978
S. cerevisiae deletion strains, locus YNR049C, strain mso1, hits give low values
  normalized growth: 0.997
S. cerevisiae deletion strains, locus YNR052C, strain pop2, hits give low values
  normalized growth: 0.968
S. cerevisiae deletion strains, locus YOL006C, strain TOP1, hits give low values
  normalized growth: 0.822
S. cerevisiae deletion strains, locus YOL012C, strain htz1
  normalized growth: 0.777
S. cerevisiae deletion strains, locus YOL147C, strain pex11, hits give low values
  normalized growth: 0.991
S. cerevisiae deletion strains, locus YOR001W, strain rrp6, hits give low values
  normalized growth: 0.978
S. cerevisiae deletion strains, locus YOR061W, strain CKA2, hits give low values
  normalized growth: 0.987
S. cerevisiae deletion strains, locus YOR069W, strain VPS5, hits give low values
  normalized growth: 0.979
S. cerevisiae deletion strains, locus YOR070C, strain gyp1, hits give low values
  normalized growth: 0.979
S. cerevisiae deletion strains, locus YOR080W, strain dia2, hits give low values
  normalized growth: 0.991
S. cerevisiae deletion strains, locus YOR083W, strain WHI5, hits give low values
  normalized growth: 0.942
S. cerevisiae deletion strains, locus YOR106W, strain vam3, hits give low values
  normalized growth: 0.884
S. cerevisiae deletion strains, locus YOR136W, strain idh2, hits give low values
  normalized growth: 0.98
S. cerevisiae deletion strains, locus YOR144C, strain elg1, hits give low values
  normalized growth: 0.984
S. cerevisiae deletion strains, locus YOR184W, strain ser1, hits give low values
  normalized growth: 0.887
S. cerevisiae deletion strains, locus YOR265W, strain rbl2, hits give low values
  normalized growth: 0.993
S. cerevisiae deletion strains, locus YOR270C, strain vph1, hits give low values
  normalized growth: 0.633 (active)
S. cerevisiae deletion strains, locus YOR290C, strain snf2, hits give low values
  normalized growth: 0.937
S. cerevisiae deletion strains, locus YOR316C, strain cot1, hits give low values
  normalized growth: 0.975
S. cerevisiae deletion strains, locus YPL051W, strain arl3, hits give low values
  normalized growth: 0.988
S. cerevisiae deletion strains, locus YPL055C, strain LGE1, hits give low values
  normalized growth: 0.974
S. cerevisiae deletion strains, locus YPL078C, strain atp4, hits give low values
  normalized growth: 0.987
S. cerevisiae deletion strains, locus YPL106C, strain sse1, hits give low values
  normalized growth: 0.993
S. cerevisiae deletion strains, locus YPL240C, strain hsp82, hits give low values
  normalized growth: 0.991
S. cerevisiae deletion strains, locus YPL241C, strain CIN2, hits give low values
  normalized growth: 0.985
S. cerevisiae deletion strains, locus YPR119W, strain clb2, hits give low values
  normalized growth: 0.976
S. cerevisiae deletion strains, locus YPR141C, strain kar3, hits give low values
  normalized growth: 0.98
S. cerevisiae deletion strains, locus YPR163C, strain tif3, hits give low values
  normalized growth: 0.978
S. cerevisiae deletion strains, locus YPR167C, strain met16, hits give low values
  normalized growth: 0.971
S. cerevisiae deletion strains, strain wtn01, hits give low values
  normalized growth: 0.954
S. cerevisiae strains, strain wild type, hits give low values
  normalized growth: 0.987
